Screening data as filed in PubChem.
The list is not random: actives were taken first. Their share in the collection is about 2.1%.
TDP-43 yeast inh = inhibitors of TDP-43 toxicity in yeast; 1.8% of 410,000 active; AID 652104; TDP-43 expressing yeast growth rescue, BacTiter-Glo, 24 h; Potency, µM (top dose mostly 46.1 µM), inactives show at the top dose growth rescue (activation), usual class: activators; further: % of control where 0% means no effect; nearly all actives have a fitted effect of over 50% in size
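In this qHTS, compounds that restore growth of yeast expressing TDP-43 appear as activators. Cells (OD600=0.02, galactose medium, raffinose-pregrown) are incubated with compound 24 hr at 30 deg C and growth is quantified by BacTiter-Glo.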
Abeta rescue = restores growth of yeast expressing A-beta42 peptide; yeast expressing A-beta42, growth rescue, OD600, 48 h; response scale: 0% DMSO, 100% iron-clioquinol control; Potency, µM (highest dose often 46.1 µM), most hits filed as activators; 0.063% of 410,000 active; further: nearly all actives have a fitted effect of over 55% in size
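Yeast A-beta toxicity model in growth medium with pinned compounds, 48 h at 30 C; growth read as absorbance at 600 nm. Normalized to FeCl3/clioquinol equimolar mix (positive) and DMSO (negative).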
PTAP TSG101 blk = blocks PTAP/TSG101 interaction to inhibit HIV-1 budding | Q99816 | Fluorescence polarization, FITC-PTAP peptide / Tsg101 binding | Potency, µM (top dose mostly 115 µM), for the others: at the top dose activity change, negative = inhibition, actives largely listed as inhibitors | 340,000 tested, under 10 active; active means well fitted inhibition curve with a large enough effect in the main read-out, with a control signal flat, not every such curve was filed as active; inconclusive means small, poorly fitted or top-dose-only effect, or effect the other way, or a change in a side signal; inactive means no such curve, though single readings can be large or run the other way; further: % of control where 0% means no effect
Target sequence (Q99816 whole entry, looked up): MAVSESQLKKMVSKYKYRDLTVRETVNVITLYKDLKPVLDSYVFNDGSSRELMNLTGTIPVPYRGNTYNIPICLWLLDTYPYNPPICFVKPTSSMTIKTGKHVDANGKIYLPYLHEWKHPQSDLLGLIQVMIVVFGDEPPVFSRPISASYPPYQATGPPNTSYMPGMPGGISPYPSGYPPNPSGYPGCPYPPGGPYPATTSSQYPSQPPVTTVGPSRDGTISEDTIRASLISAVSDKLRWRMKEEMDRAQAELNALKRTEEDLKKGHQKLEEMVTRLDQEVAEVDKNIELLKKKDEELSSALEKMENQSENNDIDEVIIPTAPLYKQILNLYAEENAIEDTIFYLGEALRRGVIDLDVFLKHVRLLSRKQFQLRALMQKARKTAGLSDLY
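Fluorescence polarization binding of Tsg101 binding domain (10 uM final) to FITC-labeled PTAP peptide (50 nM final) in HEPES pH 7.5 buffer with NaCl, Tween 20, EDTA, TCEP. Compounds added before peptide; binding 20 min at RT.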
FUS yeast rescue = suppressors of FUS proteinopathy in yeast | S. cerevisiae FUS-expressing, growth rescue, OD600, 24 h | Potency, µM (titrated, usually from 76.6 µM), usual class: activators | 0.24% of 390,000 active;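 further: plate controls were DMSO vehicle for no effect and reference control for full effect; nearly all actives have a fitted effect of over 55% in size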
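S. cerevisiae expressing FUS from galactose induction served as the toxicity model. Growth after 24hr at 30C, read as absorbance at 600 nm, indicates suppression of toxicity; compounds dosed at several concentrations.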
aSyn rescue = rescues yeast growth from alpha-synuclein toxicity; Yeast expressing alpha-synuclein, growth rescue, BacTiter-Glo, 24 h; Potency, µM (top dose mostly 46.1 µM), for inactives: at the top dose growth rescue (activation), hits mostly activators; 0.14% of 370,000 active; further: % of control where 0% means no effect; nearly all actives have a fitted effect of over 65% in size
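Galactose-induced alpha-syn yeast (OD600=0.02, raffinose-pregrown) + pinned cpd, 24 hr, 30 deg C; growth by BacTiter-Glo luminescence. Growth restoration scores as activation.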
Numbers without * were called inactive; i = inactive; ? = inconclusive; . = not tested or not shown; [ ] = dose if it differs, or a comment. Unless noted, the call rests on the fitted dose curve; in most records, active means well fitted curve in the direction sought with a large enough effect; inconclusive means small, poorly fitted or top-dose-only effect, or another doubt; inactive means no such curve, though single readings can be large; an effect the other way counts as inactive or inconclusive. Potency means the concentration at half of the fitted maximal effect.

SMILES	TDP-43 yeast inh	Abeta rescue	PTAP TSG101 blk	FUS yeast rescue	aSyn rescue
CCCc1ccc(C2=Nn3c(nnc3C(C)C)SC2)cc1	15%	i	0%	?	-19%
Cc1cccc(/C(N)=N/OC(=O)N2c3ccccc3Sc3ccccc32)c1	?	i	-1%	i	-64%
COc1ccc(C2OCC(C)([N+](=O)[O-])CO2)cc1 (configuration not stated)	14%	i	1%	i	1%
O=C(Nc1ccc(N=Nc2ccccc2)c(NC(=O)C2CCCO2)c1)C1CCCO1 (configuration not stated)	14µM*	i	-2%	?	-1%
COc1cccc(N2CCN(C(=O)C3CCN(S(=O)(=O)c4ccc5c(c4)CC(C)N5C(C)=O)CC3)CC2)c1 (configuration not stated)	19%	.	-3%	14µM*	7%
O=C(Nc1ccc(Cl)cc1)c1cc(S(=O)(=O)NC2CCCCCC2)ccc1F	?	i	.	i	.
C[C@H](CO)N1C[C@H](C)[C@@H](CN(C)C(=O)Nc2ccc(C(F)(F)F)cc2)Oc2c(NC(=O)Nc3ccc4c(c3)OCO4)cccc2C1=O	8%	i	-3%	?	-4%
CSc1c(-c2ccccn2)c(N)nn1C(=O)C1CC1	11µM*	i	0%	i	13%
COC(=O)[C@]12C[C@H](CC(=O)N3CCCC3)C(=O)N(Cc3ccco3)C1=C[C@H](C(C)(C)C)O[C@@H]2C	.	.	.	i	.
CC(C)N(Cc1ccccc1)c1ncnc2c1nnn2C	0%	i	.	i	.
CCOc1ccc(C(C)NC(=S)NCc2ccc(F)cc2)cc1 (configuration not stated)	?	?	-3%	i	10%
COc1ccc(N2C(=O)C(CC(=O)Nc3ccc(Cl)cc3)N(Cc3ccc4c(c3)OCO4)C2=O)cc1 (configuration not stated)	6%	i	.	i	.
Cn1nc(C(=O)NCc2ccc(F)cc2)c2c1-c1ccccc1SC2	18µM*	i	.	i	.
COc1cccc(CNC(=O)C2CCCN(c3nn4cc(-c5ccc(C)cc5)nc4s3)C2)c1 (configuration not stated)	0%	i	.	i	.
CSc1nn(Cc2cccc(F)c2)c(N(C(C)=O)C(C)=O)c1S(=O)(=O)c1ccccc1	35µM*	i	.	i	.
O/N=C/c1cc(Br)cc(Br)c1OCc1ccccc1	24%	i	5%	i	14%
O=C(N/N=C/c1cccnc1)c1cc(-c2ccccc2)nc2ccccc12	-6%	i	0%	i	1%
O=C(Nc1cccc(OC(F)(F)F)c1)c1ccc(-c2cccnc2)c2ccoc12	14%	i	.	i	-10%
Cc1ccccc1Nc1c(-c2ccc(Br)cc2O)nc2sccn12	2%	i	.	i	.
Nc1c2ccccc2nc2ccccc12	-23%	i	-5%	i	13%
c1ccc(Nc2nc(-c3cccs3)cs2)nc1	35µM*	i	-10%	i	-21%
COc1ccc(C2CC(=O)Nc3c2c(C)nn3-c2nncc(-c3ccc(C)cc3)n2)c(OC)c1OC (configuration not stated)	-4%	i	.	i	.
O=C(Cc1ccccc1)Nc1nc2ccccc2s1	?	7.1µM*	-3%	i	17%
Cc1cccc(-n2ncc(C(=O)Nc3ccc4c(c3)OCO4)c2C2CCN(C(=O)OC(C)(C)C)CC2)c1	8%	i	.	?	.
CNC(=O)c1ccc(Nc2nc(-c3ccccc3)nc3ccccc23)cc1	0%	i	-1%	i	12%
SMILES	TDP-43 yeast inh	Abeta rescue	PTAP TSG101 blk	FUS yeast rescue	aSyn rescue
O=C(CCl)N1c2ccccc2SCC1c1ccccc1 (configuration not stated)	7.9µM*	i	-6%	i	-2%
Cc1ccc(NC(=S)Nc2cccnc2)c(S(=O)(=O)N2CCCCC2)c1	15%	i	-3%	35µM*	0%
COc1ccccc1N(CC(O)COc1c(C)cc(C)cc1C)S(=O)(=O)c1ccccc1 (configuration not stated)	18µM*	i	0%	.	24%
COc1ccc(-c2cc(NC=O)c3ncc(-c4cccc(OC)c4)n3c2)cc1	10µM*	i	.	i	-16%
CC1CCCCN1C(=O)c1cccc(NC2=C(Cl)C(=O)N(Cc3ccccc3)C2=O)c1 (configuration not stated)	18µM*	i	1%	i	16%
O=C(NCCc1ccccc1)c1nc2ncccn2n1	-8%	i	-3%	i	-1%
Cc1ccc(OCC(=O)Nc2ccc(Cl)c(-c3nc4ncccc4o3)c2)cc1C	18µM*	i	.	i	?
Oc1ccc2ccccc2c1CNc1ccc(Br)cn1	20µM*	i	0%	i	1%
O=C(c1ccccc1)c1ccc2ccccc2c1	-15%	i	-4%	i	-13%
Cc1ccc(S(=O)(=O)N2CCN(c3nc(-n4ccnc4)nc4ccccc34)CC2)cc1	.	.	.	.	2µM*
O=C(NC1CCCc2ccccc21)c1cccc(S(=O)(=O)N2CCN(c3ccccc3)CC2)c1 (configuration not stated)	8%	i	-9%	i	-1%
CC(C)c1ccc(C(C(C(=O)c2ccccc2)N2CCOCC2)N2CCOCC2)cc1 (configuration not stated)	1%	?	-3%	i	-3%
COc1ccc(C/C(N)=N/OC(=O)Cc2ccccc2)cc1	16µM*	i	-1%	i	-2%
CC(C)NC(=O)N[C@H]1CC[C@H](CC(=O)NCc2ccc(Oc3ccccc3)cc2)O[C@@H]1CO	9%	i	.	i	8%
COc1cccc(N2CCN(c3ncnc4c3nc3n4CCCCC3)CC2)c1	18µM*	i	.	?	.
CCN1CCN(C(=S)NC(=O)c2cccs2)CC1	-11%	i	-4%	i	-2%
CC(C)(C)OC(=O)N1CCC(NC(=O)c2nc[nH]c2C(=O)NC2CCN(C(=O)OC(C)(C)C)CC2)CC1	-1%	i	-5%	11µM*	0%
O=C1CC(SCc2nc3ccccc3[nH]2)C(=O)N1c1ccc(F)c(Cl)c1 (configuration not stated)	13µM*	i	-7%	i	.
Cc1ccc(CN(Cc2cccn2-c2nnc(N3CCCC3=O)s2)C(=O)Nc2ccccc2Cl)cc1	-1%	i	.	35µM*	.
CCOc1ccc(Nc2nc3ccccc3n3c(CC)nnc23)cc1	25µM*	i	.	i	.
CC(=O)C1=C(c2ccc(Cl)c(Cl)c2)N(C(C)=O)n2cnnc2S1	10µM*	i	.	i	.
C=CCOc1ccc2nc(NC(=O)OC)[nH]c2c1	8%	i	-3%	i	1%
CCOc1ccc(-c2cc3c(=O)n(CC(=O)Nc4c(C)cccc4C)ccn3n2)cc1	1%	i	.	i	.
O=C(COc1ccccc1)NNC(=S)NC(=O)c1ccccc1	3.5µM*	?	-1%	i	?
